# High-throughput results as filed in PubChem.
# Compounds with a hit are over-represented: about 6.8% of the library has one in this group of screens.
# MCF10A rereplic: A quantitative high throughput screen for small molecules that induce DNA re-replication in MCF 10a normal breast cells | MCF 10A DNA re-replication, Hoechst nuclear intensity, 48 h | Potency, µM (top dose mostly 46.1 µM), usual class: activators | 2.9% of 350,000 active; further: nearly all actives have a fitted effect of over 50% in size
# PINK1 expr mod: A Quantitative High throughput Screen to Identify Chemical Modulators of PINK1 Expression. 0.2% of 410,000 active. Potency, µM (doses to about 76.6 µM), most hits filed as activators. PINK1 immunofluorescence, high-content cytometry, 24 h; active means well fitted activation curve with a large enough effect; inconclusive means small, poorly fitted or top-dose-only effect; cell line not stated here; further: nearly all actives have a fitted effect of over 65% in size
#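 Readout is PINK1 immunofluorescence, quantified alongside mitochondrial, cell and nuclear markers by laser-scanning microplate cytometry. Cells from a stable line were exposed to compound titrations (5 concentrations) for 24 hours, with CCCP controls.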
# KB-V1 MDR tox: qHTS assay for MDR1-selective chemotherapeutics: Primary screen using the drug-selected MDR subline cells KB-V1; KB-V1 MDR cells viability, CellTiter-Glo, 72 h; Potency, µM (top dose mostly 46.1 µM), most hits filed as cytotoxic; AID 1347076, 2019; 3.4% of 400,000 active; further: nearly all actives have a fitted effect of over 60% in size
#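 Cells of the MDR subline KB-V1 are plated, dosed with compound at multiple concentrations, and incubated 72 h at 37 degrees C; CellTiter-Glo is then added and luminescence read after 10 min.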
# KB-3-1 cytotox: qHTS assay for MDR1-selective chemotherapeutics: Primary screen using the parental adenocarcinoma cell KB-3-1; 1.4% of 400,000 active; KB-3-1 viability, CellTiter-Glo ATP luminescence, 72 h; AID 1347075, 2019; Potency, µM (top dose mostly 46.1 µM), hits mostly cytotoxic; further: nearly all actives have a fitted effect of over 60% in size
#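 72 h, 37 °C compound treatment of KB-3-1 parental cells; CellTiter-Glo added, 10 min, luminescence read. Data corrected against DMSO-only plates and normalized before curve fitting.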
# PTAP TSG101 blk: qHTS Assay for Iinhibitors of HIV-1 Budding by Blocking the Interaction of PTAP/TSG101. Tumor susceptibility gene 101 protein (Homo sapiens), Q99816. Fluorescence polarization, FITC-PTAP peptide / Tsg101 binding. Potency, µM (top dose mostly 115 µM), actives largely listed as inhibitors. 340,000 tested, under 10 active; active means well fitted inhibition curve with a large enough effect in the main read-out, with a control signal flat, not every such curve was filed as active; inconclusive means small, poorly fitted or top-dose-only effect, or effect the other way, or a change in a side signal; inactive means no such curve, though single readings can be large or run the other way
# Target sequence (Q99816 whole entry, looked up): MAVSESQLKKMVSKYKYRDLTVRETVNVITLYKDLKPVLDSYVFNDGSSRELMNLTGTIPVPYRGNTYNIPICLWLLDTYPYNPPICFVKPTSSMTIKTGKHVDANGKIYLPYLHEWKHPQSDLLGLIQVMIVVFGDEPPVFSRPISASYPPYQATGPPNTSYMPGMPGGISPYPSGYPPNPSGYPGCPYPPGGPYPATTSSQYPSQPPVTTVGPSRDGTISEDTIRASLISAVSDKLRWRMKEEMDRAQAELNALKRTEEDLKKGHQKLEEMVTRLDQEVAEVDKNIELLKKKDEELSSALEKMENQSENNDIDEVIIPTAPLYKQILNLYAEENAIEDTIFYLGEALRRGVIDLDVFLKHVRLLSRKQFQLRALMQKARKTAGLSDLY
#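 Steps: Tsg101 binding domain dispensed (10 uM final), compounds pinned in DMSO, FITC-labeled PTAP-motif peptide added (50 nM final); after 20 min binding at room temperature, polarization measured.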
# SW480 rereplic: A quantitative high throughput screen for small molecules that induce DNA re-replication in SW480 colon adenocarcinoma cells | SW480 DNA re-replication, Hoechst DNA content imaging, 48 h | Potency, µM (top dose mostly 46.1 µM), usual class: activators | 1.8% of 340,000 active; further: nearly all actives have a fitted effect of over 55% in size
#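 Hoechst fluorescence of nuclei (405 nm excitation, 500-530 nm emission) measured by plate-scanning imager after 48 hr compound exposure at 37 C; re-replication scored as increased number of nuclei with elevated intensity.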
# A number is an active result; i = inactive; ? = inconclusive; nt = no result shown; ! = not confirmed by another sample; [ ] = remark or other dose. Unless noted, the call rests on the fitted dose curve; in most records, active means well fitted curve in the direction sought with a large enough effect; inconclusive means small, poorly fitted or top-dose-only effect, or another doubt; inactive means no such curve, though single readings can be large; an effect the other way counts as inactive or inconclusive.
SMILES,MCF10A rereplic,PINK1 expr mod,KB-V1 MDR tox,KB-3-1 cytotox,PTAP TSG101 blk,SW480 rereplic
CCN(CC)CCn1nc(C)nc1-c1ccccc1O,i,i,?,i,i,i
O=C1C=C(Nc2cccc(Cl)c2)CC(c2ccco2)C1 (stereo not drawn),i,nt,?,i,i,i
COc1ccc(OC)c(CN2CCN(C(=O)c3cccs3)CC2)c1,i,i,21µM,i,i,i
O=C(COC(=O)c1nc(Cl)c(Cl)c(Cl)c1Cl)NCc1ccccc1,?,i,i,i,i,16.4µM
Cc1cccc(C(=O)NCc2cn3cccc(C)c3n2)c1,nt,i,nt,nt,nt,nt
CCOC(=O)c1cnn(-c2nc(OC)cc(OC)n2)c1C(F)(F)F,i,i,?,i,i,i
CCCCn1c(=O)c2oc3ccccc3c2n(Cc2ccc(OC)cc2)c1=O,nt,i,nt,nt,nt,nt
COc1ccccc1CNC(=O)c1cc(S(=O)(=O)N2CCN(c3ccccc3)CC2)ccc1Cl,i,i,4.61µM,i,?,i
Oc1cc(-c2nc3ccccc3s2)cc2c1OCCN(Cc1cccn1-c1ccc(Cl)cn1)C2,nt,i,nt,nt,nt,nt
COc1ccc(C)cc1NC(=O)N1CCN(S(=O)(=O)c2ccc3c(ccn3C)c2)CC1,nt,i,i,i,nt,nt
O=C(Nc1cc(C(F)(F)F)ccc1Cl)c1cc(-c2ccc3c(c2)OCCO3)on1,nt,i,i,i,nt,nt
CCC(=O)Oc1c(C(=O)CC)cc2c(C)cc(=O)oc2c1C,i,i,16µM,i,i,i
CCOC(=O)c1cnc2cc(C(F)(F)F)ccc2c1Nc1cc(C)ccc1OC,nt,i,i,i,nt,nt
CN(C)CCCn1c2c3ccccc3ccc2c2oc(=O)c3ccccc3c21,3.7µM,i,?,?,i,18µM
O=C1/C(=C/c2ccc([N+](=O)[O-])cc2)C=C(c2ccccc2)N1c1ccc(O)cc1,18.4µM,i,5.8µM,?,i,?
N#Cc1c(Cl)cccc1N1CCSCC1,nt,i,23.1µM,?,nt,nt
Cc1ccc(CNC(=O)CN2CCN(Cc3ccc(F)cc3)C2=O)cc1,nt,i,i,i,nt,nt
O=C(NCc1ccccc1)c1cc2ccc(O)cc2oc1=O,16µM,i,i,i,i,7.3µM
CC(CC(=O)Nc1cccnc1)c1ccccc1 (stereo not drawn),11.6µM,i,i,i,i,i
C=Cc1ccc(Cn2c(C)c(C(=O)NCc3ccc(C#N)cc3)sc2=O)cc1,nt,i,18µM,?,nt,nt
Cc1cc(C)c2c(N)c(C(=O)N/N=C/c3ccccc3)sc2n1,9.2µM,i,i,i,i,13µM
Cc1ccc2c(CN(C)Cc3cccc(Cl)c3)cc(=O)oc2c1C,20.6µM,i,?,?,i,i
COc1c(Cl)cc(C(=O)NN)cc1Cl,?,i,i,i,i,13µM
C=C1CCC(O)C/C1=C/C=C1\CCC[C@]2(C)[C@@H]([C@H](C)/C=C/[C@H](C)C(C)C)CC[C@@H]12 (stereo partly drawn),?,nt,nt,nt,nt,i
Cc1ccnc(N/N=C/c2ccco2)n1,2.9µM,i,i,i,i,16µM
SMILES,MCF10A rereplic,PINK1 expr mod,KB-V1 MDR tox,KB-3-1 cytotox,PTAP TSG101 blk,SW480 rereplic
COc1ccc(NC(=O)c2cc(C3CC3)nc3c2c(C)nn3-c2ccccc2)cc1OC,nt,i,nt,nt,nt,nt
CCOC(=O)C1=C(CN2CCN(c3ccc(Cl)cc3)CC2)NC(=O)NC1c1ccc(OC)cc1 (stereo not drawn),nt,i,?,?,nt,nt
N#Cc1c(N2CCCC2)nc(N)c2c(N)nc(N3CCCC3)cc12,?,?,0.731µM,?,i,?
Clc1cc(Cl)c(OCC#CI)cc1Cl,21µM,nt,nt,nt,nt,?
COc1ccc(S(=O)(=O)NCC2CCCN(Cc3ccccc3Cl)C2)cc1 (stereo not drawn),23.1µM,i,i,i,i,i
C=CCn1c(-c2ccc(OC)c(OC)c2)n[nH]c1=S,i,i,16µM,?,i,i
OCCNc1c2ccccc2nc2c(F)c(F)c(F)c(F)c12,?,i,?,i,i,13µM
Cc1cc(NC(=O)CN2CCN(C/C=C/c3ccccc3)CC2)c([N+](=O)[O-])cc1C,i,i,i,i,i,i
CCCCOC(=O)c1ccc(NC(=O)Cc2coc3c(C)c(C)ccc23)cc1,nt,i,i,i,nt,nt
Cc1ccc(CNC(=O)C2CCN(C(=O)N3CC(C)Oc4ccc(Cl)cc43)CC2)cc1 (stereo not drawn),nt,i,i,i,nt,nt
COc1ccccc1NS(=O)(=O)c1ccc(N/N=C(\C)C(C)C)c([N+](=O)[O-])c1,i,i,12µM,?,i,i
CCc1sc(NC(C)=O)nc1-c1ccccc1,i,i,i,i,i,i
COc1cccc(CNC(=O)c2cc(C)nc3c2c(C)nn3-c2cccc(F)c2)c1,nt,i,i,i,nt,nt
CC(C)(C)NC(=O)CSc1nc(Cc2ccccc2)nc2ccccc12,0.65µM,i,i,i,i,i
CCN1/C(=C/c2ccc3ccccc3[n+]2CC)C=Cc2ccccc21,i,?,?,0.82µM,?,i
C=C(C)COc1ccc(-c2[nH]ncc2Oc2ccccc2OC)c(O)c1,i,i,i,i,i,i
Cc1cc(NC(=O)CCN2C(=O)c3ccccc3C2=O)no1,i,i,i,i,i,i
Cc1cccc(CNC(=O)c2sc(=O)n(Cc3c(C)cccc3C)c2C)c1,nt,i,20.6µM,?,nt,nt
COC(=O)c1ccc(NC(=O)CCn2cnnn2)c(C)c1,nt,i,i,i,nt,nt
O=C(Nc1ccc(F)cc1F)c1cccc(C(=O)Nc2ccc(F)cc2F)n1,6.5µM,i,nt,nt,i,16µM
CC(=O)Cc1nsc(NC(=O)c2ccc(-c3cccc(Cl)c3)o2)n1,10.3µM,i,i,?,i,?
O=C(NCc1ccco1)/C(=C/c1ccco1)NC(=O)c1ccco1,i,i,i,i,i,i
CCOC(=O)N1CCN(C(=O)/C(=C/c2ccccc2OC)NC(=O)c2ccccc2)CC1,i,i,7.3µM,i,i,i
Cc1noc(C)c1-c1cncnc1NC1CC1,nt,i,nt,nt,nt,nt
Cc1ccc(C)c2c1[nH]c1ccc([N+](=O)[O-])cc12,i,i,8.2µM,?,i,i
